Bioassay records from PubChem BioAssay.
ELG1 DNA repair: blocks ELG1-dependent DNA repair in HEK293T cells; HEK293T ELG1-luciferase reporter, luminescence, 16 h; DNA damage induced by 5-fluorouridine; Potency, µM (top dose mostly 46.1 µM), without a hit: at the highest dose activity change, negative = inhibition, actives largely listed as inhibitors; actives 2.3% (n = 330,000); further: on the % scale 0 is the no-effect control and ±100 the full control effect; nearly all actives have a fitted effect of over 55% in size
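In this reporter screen, reduction of luminescence relative to DMSO vehicle indicated activity. Compounds and 5-fluorouridine were added together to 2,000 cells per well, incubated for 16 hr at 37 °C, then developed with ONE-Glo.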
Rab9 promoter act: Rab9 promoter activation; Huh7 Rab9 promoter-luciferase reporter, luminescence, 24 h; Potency, µM (doses to about 9.22 µM), without a hit: at the top dose activation, negative = inhibition, hits mostly activators; actives 2.8% (n = 320,000); further: % of control where 0% means no effect; nearly all actives have a fitted effect of over 60% in size
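Cell-based reporter: Huh7 stable for Rab9 promoter-driven luciferase, plated in reduced-serum medium with 10% FBS at 1500 cells/well, compound-treated 24 h at 37 °C, luminescence read after 10 min reagent.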
ELG1 genotoxic: inducers of genotoxicity in HEK293T ELG1-luciferase cells; HEK293T ELG1-luciferase reporter, luminescence, 16 h; Potency, µM (series often up to 46 µM), inactives show top-dose activity change, positive = activation, hits mostly activators; actives 1.3% (n = 330,000); AID 504466; further: % of control where 0% means no effect; nearly all actives have a fitted effect of over 60% in size
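Quantitative HTS format in 1536-well plates. HEK293T ELG1-luciferase reporter cells receive test compound and are incubated 16 hr at 37 °C, 5% CO2; ONE-Glo added, 30 min room temperature, then luminescence read.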
SMN2 splice up: increases expression of the SMN2 splice variant; HEK293 SMN2-luciferase splicing reporter, luminescence, 30-36 h; Potency, µM (doses to about 46.1 µM), for inactives: top-dose activity change, positive = activation, most hits filed as activators; actives 2.8% (n = 210,000); AID 1458; further: % of control where 0% means no effect; nearly all actives have a fitted effect of over 55% in size
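HEK293 cells carry an SMN2 […]–luciferase reporter in which exon 7 inclusion puts luciferase in frame. Cells were plated 10-12 h before compound addition, then incubated 30-36 h at 37C. ONE-Glo luminescence was read; sodium butyrate at 4.5 mM final served as control.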
FLuc counter: inhibits or activates purified firefly luciferase, miR-21 counter-screen | P08659 | purified FLuc, Km substrates, luminescence inhibition | Potency, µM (highest dose often 57.5 µM), without a hit: at the highest dose activity change, negative = inhibition, actives largely listed as inhibitors | actives 6.9% (n = 360,000) | AID 588342;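 further: plate controls were vehicle for no effect and reference inhibitor for full effect; nearly all actives have a fitted effect of over 55% in size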
Target sequence (P08659 whole entry, looked up): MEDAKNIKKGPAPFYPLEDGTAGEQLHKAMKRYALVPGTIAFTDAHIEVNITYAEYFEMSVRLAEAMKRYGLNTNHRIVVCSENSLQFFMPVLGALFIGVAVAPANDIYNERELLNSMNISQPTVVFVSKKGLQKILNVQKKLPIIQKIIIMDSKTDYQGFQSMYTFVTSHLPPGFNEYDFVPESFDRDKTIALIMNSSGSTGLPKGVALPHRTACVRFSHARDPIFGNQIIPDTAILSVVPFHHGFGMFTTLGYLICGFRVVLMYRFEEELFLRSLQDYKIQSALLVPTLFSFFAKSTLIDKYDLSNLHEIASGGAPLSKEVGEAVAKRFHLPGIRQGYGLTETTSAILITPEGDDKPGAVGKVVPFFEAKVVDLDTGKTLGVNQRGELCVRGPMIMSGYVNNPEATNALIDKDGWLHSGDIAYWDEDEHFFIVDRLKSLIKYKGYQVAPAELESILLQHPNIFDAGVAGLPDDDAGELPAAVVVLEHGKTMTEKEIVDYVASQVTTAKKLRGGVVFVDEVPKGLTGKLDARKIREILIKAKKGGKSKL
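Biochemical qHTS of compounds, final roughly 60 µM downward over six points, against 10 nM purified firefly luciferase using Km concentrations of substrates (10 uM D-luciferin, 10 uM ATP) in Tris acetate pH 7.5 buffer; luminescence output.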
NPC1 promoter act: NPC1 promoter activation. Huh7 NPC1 promoter luciferase reporter, 24 h. Potency, µM (series often up to 9.22 µM), for the others: at the highest dose activation, most hits filed as activators. actives 2.4% (n = 320,000); further: % of control where 0% means no effect; nearly all actives have a fitted effect of over 60% in size
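Huh7 cells stably carrying NPC1 promoter–luciferase, plated in Opti-MEM with 10% FBS for 2 h, were exposed to compound in DMSO for 24 h at 37 °C; luciferase reagent was added for 10 min and luminescence read.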
Active calls of the source: *; [ ] = remark or other dose. Compounds with a hit are over-represented: about 9.3% of the library has one in this group of screens. The call rests on the fitted dose curve; in most records, active means well fitted curve in the direction sought with a large enough effect; inconclusive means small, poorly fitted or top-dose-only effect, or another doubt; inactive means no such curve, though single readings can be large; an effect the other way counts as inactive or inconclusive. Potency means the concentration at half of the fitted maximal effect.

For NNC(=O)c1cccc(COc2cccc(Br)c2)c1 the results were ELG1 DNA repair inconclusive, Rab9 promoter act inconclusive, ELG1 genotoxic 12.0%, SMN2 splice up inconclusive, FLuc counter inconclusive and NPC1 promoter act inconclusive.
Screening O=C1C=C(Nc2ccccc2)C(=O)c2ccccc21 returned ELG1 DNA repair inconclusive, Rab9 promoter act 1µM*, ELG1 genotoxic 7.1%, SMN2 splice up 12.6µM*, FLuc counter 3.38µM* and NPC1 promoter act 1.78µM*.
For COc1cc2ccccc2cc1C(=O)Nc1cc(C)ccn1 the results were ELG1 DNA repair inconclusive, Rab9 promoter act 3.16µM*, ELG1 genotoxic inconclusive, FLuc counter 12µM* and NPC1 promoter act inconclusive.
O=C(O)CCCn1cc(NC(=O)c2sc3ccccc3c2Cl)cn1 was read as ELG1 DNA repair 18.8%, Rab9 promoter act -3.9%, ELG1 genotoxic 3.3%, FLuc counter 26.9µM* and NPC1 promoter act -2.2%.
Screening Cc1ccc(S(=O)(=O)/N=C2/C=C(Sc3ncn[nH]3)C(=O)c3ccccc32)c(C)c1 returned ELG1 DNA repair 20.6µM*, Rab9 promoter act 16.4%, ELG1 genotoxic -11.7%, SMN2 splice up -4.1%[1.84 µM], FLuc counter inconclusive and NPC1 promoter act -2.6%.
For [O-][n+]1c2c(c3c4non(O)c4ccc31)CCCC2 the results were ELG1 DNA repair 23.1µM*, Rab9 promoter act 1.0%, ELG1 genotoxic -23.7%, SMN2 splice up -2.6%, FLuc counter inconclusive and NPC1 promoter act -1.8%.
COc1ccc(-c2noc(-c3ccccc3Cl)n2)cc1OC was read as ELG1 DNA repair inconclusive, Rab9 promoter act 2.51µM*, ELG1 genotoxic inconclusive, SMN2 splice up 5.62µM*, FLuc counter 2.69µM* and NPC1 promoter act 3.16µM*.
Screening O=C(Nc1cccc(-c2csc(Nc3cccc(C(F)(F)F)c3)n2)c1)c1ccccc1 returned ELG1 DNA repair 20.6µM*, Rab9 promoter act -8.8%, ELG1 genotoxic -17.1%, FLuc counter inconclusive and NPC1 promoter act -4.0%.
COc1ccc(-c2csc3nc(C)nc(N4CCCCC4)c23)cc1OC was read as ELG1 DNA repair inconclusive, Rab9 promoter act 0.6%, ELG1 genotoxic -7.5%, SMN2 splice up -22.2%, FLuc counter -17.6% and NPC1 promoter act -2.0%.
Screening O=C(O)c1ccc(-n2c(/C=C\c3ccc(O)cc3)nc3ccccc3c2=O)cc1 returned SMN2 splice up -8.7% and FLuc counter inconclusive.
Screening CCOc1ccccc1N(CC(=O)Nc1ccc(OC)cc1OC)S(=O)(=O)c1ccccc1 returned ELG1 DNA repair 16.4µM*, Rab9 promoter act 0.9%, ELG1 genotoxic -8.6%, FLuc counter -3.9% and NPC1 promoter act -5.6%.
Screening COc1cccc(C2Nc3ccccc3C(=O)N2c2ccc(F)cc2)c1O (centres undefined) returned ELG1 DNA repair inconclusive, Rab9 promoter act inconclusive, ELG1 genotoxic inconclusive, FLuc counter -10.3% and NPC1 promoter act inconclusive.
Screening Cc1ccccc1-c1nnc(Cc2ccccc2)o1 returned ELG1 DNA repair inconclusive, Rab9 promoter act 3.98µM*, ELG1 genotoxic inconclusive, SMN2 splice up 11.2µM*, FLuc counter 10.7µM* and NPC1 promoter act 3.98µM*.
Cc1cc(C(=O)CSc2nnc(-c3cccs3)o2)c(C)n1-c1ccccc1 was read as ELG1 DNA repair inconclusive, Rab9 promoter act -11.7%, ELG1 genotoxic -6.1%, SMN2 splice up -42.2%, FLuc counter 6.75µM* and NPC1 promoter act -4.8%.
O=C(Nc1cc(S(=O)(=O)Nc2ccccc2Cl)ccc1O)c1cc2c(s1)CCCC2 was read as ELG1 DNA repair -1.9%, Rab9 promoter act -5.1%, ELG1 genotoxic -0.6%, FLuc counter -1.2% and NPC1 promoter act -4.5%.
O=C(Nc1ccc(Cl)cc1)OCc1cncs1 was read as ELG1 DNA repair inconclusive, Rab9 promoter act inconclusive, ELG1 genotoxic 6.5%, SMN2 splice up -26.2%, FLuc counter 15.1µM* and NPC1 promoter act inconclusive.
Screening O=C(COc1ccc2ccc(=O)oc2c1)Nc1ccc(CCO)cc1 returned ELG1 DNA repair 14.7%, Rab9 promoter act -9.1%, ELG1 genotoxic 0.1%, FLuc counter inconclusive and NPC1 promoter act -0.3%.
`CCOc1ccc(-n2ccnc2SCC(=O)NCc2ccc3c(c2)OCO3)cc1` gave ELG1 DNA repair -9.5%, Rab9 promoter act 10.4%, ELG1 genotoxic -1.2%, SMN2 splice up -7.3%, FLuc counter -0.2% and NPC1 promoter act 9.8%.
`Cc1ccc(C(=O)O)c(C(=O)Nc2nc3ccccc3s2)c1` gave ELG1 DNA repair inconclusive, Rab9 promoter act 19.5%, ELG1 genotoxic 5.7%, FLuc counter 15.1µM* and NPC1 promoter act 19.5%.
O=C(/C=C/c1nc2ccccc2s1)N1CCCCCC1 was read as ELG1 DNA repair inconclusive, Rab9 promoter act 2µM*, ELG1 genotoxic inconclusive, FLuc counter 15.1µM* and NPC1 promoter act 3.16µM*.
Screening O=C(c1cc(S(=O)(=O)N2CCCCC2)ccc1Cl)N1CCOCC1 returned ELG1 DNA repair 11.1%, Rab9 promoter act 2.6%, ELG1 genotoxic 0.8%, FLuc counter 0.3% and NPC1 promoter act -4.4%.
For O=C(c1ccccc1)c1cn[nH]c1-c1ccccc1O the results were ELG1 DNA repair 0.6%, Rab9 promoter act -7.9%, ELG1 genotoxic 0.1%, SMN2 splice up -6.5%, FLuc counter -8.1% and NPC1 promoter act -3.9%.
For N/C(=N\OC(=O)CSc1ccccc1)c1ccc([N+](=O)[O-])cc1 the results were ELG1 DNA repair inconclusive, Rab9 promoter act 13.5%, ELG1 genotoxic inconclusive, SMN2 splice up inconclusive, FLuc counter 19µM* and NPC1 promoter act 12.4%.
`CCCc1ccc(OCc2ccc(C(=O)N3CCSCC3)o2)cc1` gave ELG1 DNA repair inconclusive, Rab9 promoter act 2.24µM*, ELG1 genotoxic 10.3µM*, FLuc counter 21.3µM* and NPC1 promoter act 2.24µM*.
Cc1ccc(NC(=O)c2ccc(NC(=O)c3ccccc3)cc2)cc1C was read as ELG1 DNA repair inconclusive, Rab9 promoter act inconclusive, ELG1 genotoxic inconclusive, FLuc counter 26.9µM* and NPC1 promoter act inconclusive.
